In this assay the test system is Caenorhabditis elegans L1 (N2). Kind of assay: survival and reproduction score of C. elegans L1 (0: 0-10 living worms, 1: 11-20, 2: 21-50, 3: >50, 4: overgrown) (score 0-4); higher = more worms, less nematicidal, active = 1 or less; extreme values may be limits of the assay. Particulars: 60 µM; 6 days; temperature: 20 °C. As for the experimental part:
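DODA library (846 commercial 1,3,4- and 1,2,4-oxadiazole compounds plus commercial nematicide controls) screened at a single dose of 60 µM (0.6% DMSO) in 96-well plates, two biological replicates. Read-outs: C. elegans N2 L1 survival/reproduction score at day 6, 20 °C (0: 0-10 worms, 1: 11-20, 2: 21-50, 3: >50, 4: overgrown/starved). C. elegans daf-2 dauer, D. dipsaci and M. hapla J2 mobility at day 5, 20 °C, and P. penetrans mobility at day 5, 20 °C, each relative to DMSO controls. M. hapla egg hatching at day 12, 25 °C, relative to the mean of 8 DMSO wells on the same plate.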
On to `Clc1ccccc1OCc1nc(-c2ccccn2)no1`, for which the “survival and reproduction score” value is 4 (inactive).

With `COc1ccc(CCC(=O)Nc2ccc(-c3noc(COc4ccccc4C)n3)cc2)cc1`, the “survival and reproduction score” value is 4 (inactive). As for `O=C(CSc1nnc(-c2ccc(Br)cc2)o1)NC1CCCCC1`, the figure is 4 (inactive); as for `COc1ccc(CCC(=O)Nc2ccc(-c3noc(-c4ccc(F)cc4)n3)cc2)cc1`, 4 (inactive); as for `O=C(CSc1nnc(-c2cccc(Cl)c2)o1)NC1CCCCC1`, 4 (inactive). In the case of `COc1cccc(NC(=O)CSc2nnc(-c3ccc(Br)cc3)o2)c1`, the “survival and reproduction score” value is 4 (inactive).

In the case of `CCOc1ccccc1-c1nnc(SCC(=O)Nc2nc(C)cs2)o1`, the “survival and reproduction score” value is 4 (inactive). The same measure for `COc1ccc(CC(=O)Nc2ccc(-c3noc(-c4ccccc4Br)n3)cc2)cc1`: 4 (inactive); for `COc1ccc(-c2noc(COc3ccc(C)cc3C)n2)cc1`: 4 (inactive); for `CC(Sc1nnc(-c2cccnc2)o1)C(=O)c1ccccc1` (stereo not given): 4 (inactive).

As for `COc1ccc(-c2noc(-c3ccc(C)c(C)c3)n2)cc1`, the “survival and reproduction score” value was 2 (inactive). Take `N#Cc1ccc(CSc2nnc(-c3ccco3)o2)cc1`: the “survival and reproduction score” value was 1.5 (inactive). The same measure for `Brc1ccc(OCc2nc(-c3ccncc3)no2)cc1`: 4 (inactive). The same measure for `CC(=O)Nc1ccc(NC(=O)c2ccccc2-c2nc(-c3cccc(C)c3)no2)cc1`: 4 (inactive); for `O=C(CSc1nnc(-c2ccco2)o1)Nc1ccc(Br)cc1`: 4 (inactive). Turning to `CCOC(=O)c1c(NC(=O)CSc2nnc(-c3ccc(Cl)cc3)o2)sc(C)c1C`, the “survival and reproduction score” value was 4 (inactive).

As to `COc1cccc(-c2noc(CSc3ccccc3)n2)c1`, the “survival and reproduction score” value is 4 (inactive). For `O=C(CSc1nnc(-c2cccc(Br)c2)o1)c1ccc2c(c1)CCCC2`, the “survival and reproduction score” value is 4 (inactive).

Turning to `Clc1ccc(-c2nnc(SCc3ccccc3)o2)c(Cl)c1`, the “survival and reproduction score” value is 4 (inactive). Consider `CCc1cccc(C)c1NC(=O)CSc1nnc(-c2ccccc2)o1`, for which the “survival and reproduction score” value is 4 (inactive). Regarding `Cc1cccc(-c2nnc(SCC(=O)Nc3ccccc3C(C)C)o2)c1`, the “survival and reproduction score” value was 4 (inactive).

In the case of `COc1cccc(-c2noc(-c3cccc(F)c3)n2)c1`, the “survival and reproduction score” value is 4 (inactive). On to `Clc1ccccc1-c1noc(-c2ccncc2)n1`, for which the “survival and reproduction score” value was 4 (inactive). The same measure for `COc1ccc(-c2noc(COc3ccccc3Cl)n2)cc1`: 4 (inactive).

In the case of `COc1ccc(-c2noc(-c3cccc(Cl)c3)n2)cc1`, the “survival and reproduction score” value is 4 (inactive).

On to `COc1ccc(-c2noc(-c3cc(C)ccc3C)n2)cc1`, for which the “survival and reproduction score” value was 4 (inactive). As for `Cc1ccc(-c2noc(-c3cccc(Br)c3)n2)cc1`, the figure is 4 (inactive).

As to `CC(C)C(=O)Nc1ccccc1-c1nc(-c2ccncc2)no1`, the “survival and reproduction score” value was 4 (inactive). Turning to `Cc1ccccc1-c1nnc(SCC(=O)Nc2cc(C(F)(F)F)ccc2N2CCOCC2)o1`, the “survival and reproduction score” value is 4 (inactive). As for `O=C(CSc1nnc(-c2ccc(Br)cc2)o1)NC1CCCC1`, the figure is 4 (inactive); as for `Clc1cccc(-c2nc(-c3ccc4c(c3)OCO4)no2)c1`, 4 (inactive); as for `CCOc1ccccc1-c1nnc(SCc2ccc(C(=O)OC)o2)o1`, 4 (inactive). Regarding `O=C(CSc1nnc(-c2cccnc2)o1)c1ccc(Br)cc1`, the “survival and reproduction score” value was 4 (inactive). The same measure for `O=C(NCc1cccnc1)c1ccccc1-c1nc(-c2ccccc2Cl)no1`: 4 (inactive). As for `COc1cccc(-c2nc(-c3ccc(Cl)cc3)no2)c1`, the figure is 4 (inactive). The same measure for `COc1ccc(-c2noc(COc3ccc(Cl)c(C)c3)n2)cc1`: 4 (inactive); for `c1ccc2c(OCc3nc(-c4ccncc4)no3)cccc2c1`: 4 (inactive); for `O=C(CSc1nnc(-c2ccco2)o1)Nc1cccc(Cl)c1Cl`: 4 (inactive). For `CCc1ccc(C(=O)Nc2ccccc2-c2nc(-c3cccnc3)no2)cc1`, the “survival and reproduction score” value was 4 (inactive). With `COc1ccc(-c2noc(-c3ccc(Cl)cc3)n2)cc1`, the “survival and reproduction score” value was 3 (inactive).

The values above are taken from the supplement of paper PMC11219838.
